From PubChem BioAssay (EPA / NIEHS)
Several values for one entry are separate records, joined by “and”; a condition that tells them apart may be missing. Equal values may be shown once. A structure can be active in one record and inactive in another. Activity calls are given as the source filed them. The calls were made as follows: active = hit-call score of the fitted dose curve at least 0.9, where 1 is the maximum; inactive = score below 0.9.

Assay: BSK_SAg_Proliferation: Cell Proliferation Assessment in the BioMAP Diversity Plus: SAg Assay (AID 2283095)
Details: primary human HUVEC with PBMC
Experimental: BSK_SAg is a cell-based, multiplexed-readout assay that uses umbilical vein endothelium and peripheral blood mononuclear cells, a human vascular primary cell co-culture, with measurements taken at 24 hours after chemical dosing in a 96-well plate.BSK_SAg_Proliferation is an assay component in the BSK_SAg assay. It measures protein content, a form of viability reporter, as detected with absorbance signals by Sulforhodamine staining technology. Data from the assay component BSK_SAg_Proliferation was analyzed into 1 assay endpoint. This assay endpoint, BSK_SAg_Proliferation, was analyzed with bidirectional fitting relative to DMSO as the negative control and baseline of activity. Using a type of viability reporter, measures of total protein for gain or loss-of-signal activity can be used to understand the viability at the cellular-level. Furthermore, this assay endpoint can be referred to as a secondary readout, because this assay has produced multiple assay endpoints where this one serves a viability function. To generalize the intended target to other relatable targets, this assay endpoint is annotated to the cell cycle intended target family, where the subfamily is proliferation.
The levels of cell surface (or secreted, indicated by the prefix "s") biomarker endpoints were measured by ELISA. Overt cytotoxicity to cells in confluent adherent cultures (all systems other than the BT system) was assessed by measuring total protein levels using sulforhodamine B (SRB) staining in parallel cultures at the time of biomarker measurements, indicated as SRB endpoints. For proliferation assays for adherent cell types, individual cell types are cultured at sub-confluence and relative cell numbers quantified by SRB staining at time points optimized for each system (48 h: 3C and CASM3C systems; 72 h: BT and HDF3CGF systems; 96 h: SAg system). SRB was performed by staining cells with 0.1% SRB after fixation with 10% TCA and reading wells at 560 nm.Viability and proliferation of PBMC (T cells) was quantified by Alamar Blue reduction for the SAg and BT systems. For PBMC viability (referred to as PBMC Cytotoxicity within the assay endpoint names), cells were plated (75,000/well in a 96-well plate) and then chemical samples added for 1 h before addition of activators, SEB and TSST-1 (20 ng/mL final concentration each). Cells were incubated for 90 h. Then, Alamar Blue (20 uL/well) (Invitrogen, Cat DAL1100) was added for 6 h, and the plates were read with a fluorescence microplate reader at 546/580 nm (excitation/emission). For PBMC proliferation, cells were plated and activated as above but incubated for only 16 h prior to addition of Alamar Blue. Plates were read after 6 h.

Q: For `Cc1ccccc1CO[C@@H]1C[C@@]2(C(C)C)CC[C@]1(C)O2`, which outcome is on record?
A: inactive

Q: For `O=C(NC(=O)c1cc(F)c(F)cc1Cl)Nc1cc(F)ccc1N1CCC(C(=O)O)CC1`, which outcome is on record?
A: inactive

Q: Which outcome does the source give for `Cc1cc2c3c(c1)C(c1ccccc1)=N[C@@H](NC(=O)c1ccncc1)C(=O)N3CC2` here?
A: inactive

Q: Which outcome does the source give for `CCCN(CCC)N=O` here?
A: inactive

Q: Which outcome does the source give for `N#Cc1ccc(N(CC(N)=O)CC(F)(F)F)cc1C(F)(F)F` here?
A: inactive

Q: With `CCOC(=O)C(O)(c1ccc(Cl)cc1)c1ccc(Cl)cc1` as the molecule, how does the AC50 read?
A: 30.9 µM (active)

Q: For `CN(C)c1nc(=O)n(C2CCCCC2)c(=O)n1C`, which outcome is on record?
A: inactive

Q: For `COS(=O)(=O)OC`, which outcome is on record?
A: inactive

Q: For `Oc1ccc(Cl)cc1Cl`, which outcome is on record?
A: inactive

Q: With `O=NN(c1ccccc1)c1ccccc1` as the molecule, how does the outcome read?
A: inactive

Q: For `CC(C)C(=O)OCC(C)(C)C(OC(=O)C(C)C)C(C)C` (stereo not given), which outcome is on record?
A: inactive

Q: For `C[C@]12CCC(=O)C=C1CC[C@@H]1[C@@H]2CC[C@]2(C)C(=O)CC[C@@H]12`, which outcome is on record?
A: inactive

Q: Which outcome does the source give for `O=C(O)C(F)(F)C(F)(F)C(F)(F)C(F)(F)C(F)(F)C(F)(F)C(F)(F)C(F)(F)F` here?
A: inactive

Q: What about the AC50 of the same molecule?
A: 55.2 µM (active)

Q: For `O=S(=O)(O)C(F)(F)C(F)(F)C(F)(F)C(F)(F)F`, which outcome is on record?
A: inactive

Q: Which outcome does the source give for `C[C@]12CCC(=O)C=C1CC[C@@H]1[C@@H]2CC[C@@]2(C)[C@H]1CC[C@]2(C)O` here?
A: inactive

Q: For `ClC1=C(Cl)[C@]2(Cl)[C@@H]3[C@@H]4C[C@@H]([C@H]5O[C@@H]45)[C@@H]3[C@@]1(Cl)C2(Cl)Cl`, which AC50 is on record?
A: 20 µM (active)

Q: Which AC50 does the source give for `CC(C)(c1ccccc1)c1ccc(O)cc1` here?
A: 34.2 µM (active)

Q: Which outcome does the source give for `C1CC2OC2CC1C1CO1` (stereo not given) here?
A: inactive

Q: Which AC50 does the source give for `O=C(O)C(F)(F)C(F)(F)C(F)(F)C(F)(F)C(F)(F)C(F)(F)C(F)(F)C(F)(F)C(F)(F)F` here?
A: 34.1 µM (active) and 46.2 µM (active) and 47.6 µM (active)

Q: For `C=CC(N)=O`, which outcome is on record?
A: inactive

Q: With `CC(C)(O)C(=O)Nc1ccc([N+](=O)[O-])c(C(F)(F)F)c1` as the molecule, how does the outcome read?
A: inactive

Q: Which AC50 does the source give for `CCC(=O)O[C@H]1CC[C@H]2[C@@H]3CCC4=CC(=O)CC[C@]4(C)[C@H]3CC[C@]12C` here?
A: 33.3 µM (active)

Q: With `Nc1ccc(-c2ccc(N)cc2)cc1` as the molecule, how does the outcome read?
A: inactive

Q: Which outcome does the source give for `CC1=C2C[C@H]3[C@@H](CC=C4C[C@@H](O)CC[C@@]43C)[C@@H]2CC[C@]12O[C@@H]1C[C@H](C)CN[C@H]1[C@H]2C` here?
A: inactive

Q: Which outcome does the source give for `CCCCCCCCOC(=O)c1ccccc1C(=O)OCCCCCCCC` here?
A: inactive

Q: With `CCCCCCCCCC[N+](C)(C)CCCCCCCCCC` as the molecule, how does the AC50 read?
A: 0.148 µM (active)

Q: With `O=C(O)C(F)(F)C(F)(F)C(F)(F)C(F)(F)C(F)(F)F` as the molecule, how does the outcome read?
A: inactive

Q: Which outcome does the source give for `O=C(N[C@H]1CN2CCC1CC2)c1cc2ccoc2cn1` here?
A: inactive

Q: With `CC(c1ccc(O)cc1)(c1ccc(O)cc1)c1ccc(O)cc1` as the molecule, how does the AC50 read?
A: 21.6 µM (active)

Q: Which outcome does the source give for `CCNc1nc(NC(C)C)nc(SC)n1` here?
A: inactive

Q: Which outcome does the source give for `Clc1ccc(Cl)cc1` here?
A: inactive

Q: Which AC50 does the source give for `ClC1=C(Cl)[C@]2(Cl)[C@@H]3[C@H]4C[C@H]([C@@H]5O[C@H]45)[C@@H]3[C@@]1(Cl)C2(Cl)Cl` here?
A: 7.7 µM (active)

Q: With `CCC(C)c1cc([N+](=O)[O-])cc([N+](=O)[O-])c1O` (stereo not given) as the molecule, how does the AC50 read?
A: 19.6 µM (active)

Q: Which outcome does the source give for `Cc1cccc(C)c1N` here?
A: inactive

Q: With `Sc1ccccc1` as the molecule, how does the outcome read?
A: inactive

Q: Which AC50 does the source give for `NS(=O)(=O)C(F)(F)C(F)(F)C(F)(F)C(F)(F)C(F)(F)C(F)(F)C(F)(F)C(F)(F)F` here?
A: 32.2 µM (active) and 43.5 µM (active) and 51.1 µM (active)

Q: For `c1ccc(-c2ccccc2)cc1`, which outcome is on record?
A: inactive

Q: With `Nn1cnnc1` as the molecule, how does the outcome read?
A: inactive

Q: With `O=S(=O)(O)C(F)(F)C(F)(F)C(F)(F)C(F)(F)C(F)(F)C(F)(F)F` as the molecule, how does the outcome read?
A: inactive
